Measured values reported in publication PMC5540273 (PLoS ONE, 2017).
“And” between values parts separate entries of the source, which are not always exact repeats. Equal entries are not always repeated. Where two headings read alike, the source gives them in different places.

How the values were obtained:
YANK3 = test system: T1, YANK3; details: concentration: 1 μM, replicates: in singlicate, n = 1
T1 construct: gene STK32C

YES = test system: T2, YES; details: concentration: 1 μM, replicates: in singlicate, n = 1
T2 construct: gene YES1

YSK1 = test system: T3, YSK1; details: concentration: 1 μM, replicates: in singlicate, n = 1
T3 construct: gene STK25

YSK4 = test system: T4, YSK4; details: concentration: 1 μM, replicates: in singlicate, n = 1
T4 construct: gene MAP3K19

ZAK = details: concentration: 1 μM, replicates: in singlicate, n = 1
ZAP70 = details: concentration: 1 μM, replicates: in singlicate; n = 1
p38-alpha = test system: T5, p38-alpha; details: concentration: 1 μM, replicates: in singlicate, n = 1
T5 construct: gene MAPK14

p38-beta = test system: T6, p38-beta; details: concentration: 1 μM, replicates: in singlicate; n = 1
T6 construct: gene MAPK11

p38-delta = details: concentration: 1 μM, replicates: in singlicate, n = 1
p38-gamma = test system: T7, p38-gamma; details: concentration: 1 μM, replicates: in singlicate, n = 1
T7 construct: gene MAPK12
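Note: KINOMEscan kinase panel screen.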

Row | Structure (SMILES) | %Inh (YANK3) [%] | %Inh (YES) [%] | %Inh (YSK1) [%] | %Inh (YSK4) [%] | %Inh (ZAK) [%] | %Inh (ZAP70) [%] | %Inh (p38-alpha) [%] | %Inh (p38-beta) [%] | %Inh (p38-delta) [%] | %Inh (p38-gamma) [%] | %Inh (YANK3; 1 µM) | %Inh (YES; 1 µM) | %Inh (YSK1; 1 µM) | %Inh (YSK4; 1 µM) | %Inh (ZAK; 1 µM) | %Inh (p38-alpha; 1 µM) | %Inh (p38-delta; 1 µM) | %Inh (p38-gamma; 1 µM)
1 | c1ccc(-c2cc(-c3c[nH]nc3-c3ccccn3)ccn2)cc1 [GW576604] | 0 | 0 | 0 | 13 | 16 | 0 | 47 | 0 | 40 | 0 | – | – | – | – | – | – | – | –
2 | O=c1cc(N2CCOCC2)nc2n(Cc3cccc(Cl)c3Cl)c(C3CC3)nn12 [GSK2358994] | 0 | 9 | 0 | 0 | 12 | 10 | 0 | 8 | 4 | 23 | – | – | – | – | – | – | – | –
3 | Cc1nnc(-c2ccc(C)c(-c3ccc(C(=O)Nc4ccc(NS(C)(=O)=O)cc4)cc3)c2)o1 [GW702865] | 17 | 11 | 0 | 0 | 0 | 15 | 99.7 | 70 | 17 | 0 | – | – | – | – | – | – | – | –
4 | Fc1ccc(-c2nn3c(OCC(F)(F)F)cccc3c2-c2ccncc2)cc1 [GW514784] | 0 | 11 | 17 | 0 | 17 | 0 | 99.9 | 40 | 22 | 1 | – | – | – | – | – | – | – | –
5 | Nc1nc(-c2ccc3c(N)n[nH]c3c2)cc(N2CCCC2)n1 [GSK2227430] | 0 | 0 | 9 | 36 | 0 | 0 | 0 | 0 | 25 | 0 | – | – | – | – | – | – | – | –
6 | NCCNS(=O)(=O)c1ccc(-c2ccnc3[nH]ccc23)cc1 [GSK977617] | – | – | – | – | – | 0 | – | 0 | – | – | 8% and 0% | 11% and 0% | 32% and 25% | 98.1% and 97.3% | 18% and 0% | 0% and 8% | 65% and 49% | 29% and 55%
7 | Cc1c2ccc(N(C)c3ccnc(Nc4cccc(S(N)(=O)=O)c4)n3)cc2nn1Cc1ccccc1.Cl.Cl [GW787226] | 0 | 50 | 24 | 25 | 17 | 0 | 0 | 2 | 0 | 35 | – | – | – | – | – | – | – | –
8 | CNc1ncnc2[nH]ncc12 [SKF-18355] | 0 | 0 | 0 | 46 | 0 | 24 | 6 | 8 | 0 | 0 | – | – | – | – | – | – | – | –
9 | Cc1cn2c(=O)cc(N3CCOCC3)nc2n1Cc1cccc(Cl)c1Cl [GSK2334006] | 34 | 21 | 0 | 75 | 6 | 6 | 46 | 16 | 22 | 0 | – | – | – | – | – | – | – | –
10 | Nc1nccc(-c2c(-c3ccc(F)cc3)ncn2C2CCN(CC(F)(F)F)CC2)n1 [SB-236560] | 0 | 8 | 0 | 0 | 0 | 49 | 96.6 | 11 | 8 | 0 | – | – | – | – | – | – | – | –
11 | COc1ccc(Nc2ncc(C#N)c(Nc3ccccc3C(N)=O)n2)cc1N1CCN(C)CC1.Cl [GSK1558669] | 48 | 98.8 | 95.2 | 99.7 | 64 | 98.1 | 0 | 0 | 0 | 32 | – | – | – | – | – | – | – | –
12 | Cc1cccc(-c2nc(Nc3ccc4ncsc4c3)c3ccccc3n2)n1 [GW867588] | 29 | 0 | 0 | 11 | 0 | 10 | 0 | 0 | 0 | 0 | – | – | – | – | – | – | – | –
13 | Cc1nnc(-c2ccc3occ(-c4ccc(C(C)O)cc4)c3c2)o1 (stereo not shown) | 0 | 3 | 0 | 19 | 46 | 1 | 10 | 13 | 0 | 1 | – | – | – | – | – | – | – | –
14 | Cc1ccc(C(=O)NCC(N)=O)cc1-n1c(C)cc(OCc2ccc(F)cc2F)c(Br)c1=O | 6 | 16 | 0 | 0 | 24 | 0 | 100 | 100 | 18 | 8 | – | – | – | – | – | – | – | –
15 | Cn1cc(-c2ccc3c(c2)CCN3C(=O)Cc2ccccc2Cl)c2c(N)ncnc21 [GSK2608885] | 23 | 99.7 | 20 | 0 | 97.9 | 0 | 99.9 | 99.5 | 26 | 20 | – | – | – | – | – | – | – | –
16 | O=c1cc(N2CCOCC2)nc2n(Cc3cccc(F)c3)ccn12 [GSK2297430] | 22 | 16 | 0 | 33 | 0 | 0 | 43 | 0 | 22 | 0 | – | – | – | – | – | – | – | –
